Compound activity deposited in PubChem by National Center for Advancing Translational Sciences (NCATS).
KCNH2 3.1 inh: KCNH2 3.1 (human) potassium channel inhibition. U2OS KCNH2 3.1, thallium flux FluxOr; active compounds read low. AID 720553. 0.95% of 340,000 active. activity change, % (tested at about 1.8 µM);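 active means maximum activity change below -70%; inconclusive means maximum activity change from -70% to -50%; inactive means maximum activity change above -50%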;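 further: thallium influx rate constant from kinetic fluorescence after stimulation buffer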
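U2OS cells transduced with KCNH2 3.1 mutant virus (1.77 x 10^8 /mL, 4 h), plated overnight at 37 C, loaded 45 min with FluxOr dye plus Red40 quencher. Thallium flux rate constant from kinetic reads after stimulation buffer, normalised to controls.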
Giardia killer: Giardia lamblia killing | Giardia lamblia trophozoite viability | activity change, % at 7.66 µM, hits read low | 0.15% of 340,000 active | AID 540267; in the data active means activity change below about -80%; inconclusive means between about -30% and that limit;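 further: parasites exposed to compound for two days anaerobically before the ATP read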
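Anaerobic 48 hrs incubation at 37 deg C of 100 trophozoites/well with test compounds; ATPLite 1-Step luminescence, 15-30 min RT, reports cellular ATP as viability.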
FBPA coupling cs: coupling enzyme interference in Giardia aldolase counter-screen. coupling enzyme system counterscreen, AmpLite Red fluorescence. activity change, negative = inhibition, % at 58.2 µM, hits read low. 0.67% of 290,000 active; in the data active means activity change below about -30%
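Fluorescence at 525 nm excitation and 598 nm emission measured inhibition of the coupled detection system without aldolase. Compounds (at 57.5 uM final) were preincubated 10 min at room temperature with coupling enzyme reagent before a 20 min substrate/AmpLite Red step.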
KCNH2 WT inh: KCNH2 (human, wildtype) channel inhibition | activity change, % at 1.84 µM | 0.37% of 340,000 active | U2OS, BacMam KCNH2, thallium flux FluxOr; active compounds read low | Q12809;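 active means maximum activity change below -70%; inconclusive means maximum activity change between -70% and -50%; inactive means maximum activity change above -50%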
Target sequence (Q12809 whole entry, looked up): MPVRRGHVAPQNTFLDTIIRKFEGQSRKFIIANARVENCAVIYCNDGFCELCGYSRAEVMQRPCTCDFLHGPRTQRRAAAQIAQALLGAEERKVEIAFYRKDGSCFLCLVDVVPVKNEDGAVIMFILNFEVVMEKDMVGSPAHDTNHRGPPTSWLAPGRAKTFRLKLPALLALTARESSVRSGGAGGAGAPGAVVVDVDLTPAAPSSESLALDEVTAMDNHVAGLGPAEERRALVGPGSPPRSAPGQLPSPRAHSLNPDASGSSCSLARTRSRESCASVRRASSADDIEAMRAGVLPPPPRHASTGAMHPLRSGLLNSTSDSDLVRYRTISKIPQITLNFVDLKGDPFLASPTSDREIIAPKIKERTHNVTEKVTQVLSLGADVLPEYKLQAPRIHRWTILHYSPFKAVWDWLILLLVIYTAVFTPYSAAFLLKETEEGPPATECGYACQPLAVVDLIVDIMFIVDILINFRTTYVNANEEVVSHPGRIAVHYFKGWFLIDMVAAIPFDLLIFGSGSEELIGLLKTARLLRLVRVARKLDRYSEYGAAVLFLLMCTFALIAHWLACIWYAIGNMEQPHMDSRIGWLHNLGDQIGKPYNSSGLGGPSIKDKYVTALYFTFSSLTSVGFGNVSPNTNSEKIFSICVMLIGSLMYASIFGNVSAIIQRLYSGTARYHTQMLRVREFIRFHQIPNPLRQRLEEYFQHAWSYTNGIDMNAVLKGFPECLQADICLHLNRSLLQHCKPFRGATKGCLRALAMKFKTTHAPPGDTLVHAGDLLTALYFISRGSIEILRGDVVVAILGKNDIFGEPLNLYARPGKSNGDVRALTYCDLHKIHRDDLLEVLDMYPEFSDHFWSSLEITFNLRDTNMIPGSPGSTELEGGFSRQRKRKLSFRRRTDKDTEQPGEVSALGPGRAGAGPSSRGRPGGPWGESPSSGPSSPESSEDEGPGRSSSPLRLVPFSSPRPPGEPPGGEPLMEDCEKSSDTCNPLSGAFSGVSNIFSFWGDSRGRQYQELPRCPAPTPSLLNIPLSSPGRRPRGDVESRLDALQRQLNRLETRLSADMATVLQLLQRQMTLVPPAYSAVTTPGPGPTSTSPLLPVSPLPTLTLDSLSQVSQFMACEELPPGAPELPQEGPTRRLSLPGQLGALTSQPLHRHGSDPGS
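U2OS cells were transduced with wild-type KCNH2 virus (2.03 x 10^8 / mL) for 4 h at room temperature, then cultured overnight at 37 C. Thallium flux was read with FluxOr dye. Rate constants were normalized to DMSO controls.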
USP1 inh: inhibitors of human USP1/UAF1 deubiquitinase. 0.23% of 390,000 active. Potency, µM (top dose mostly 57.1 µM), without a hit: at the highest dose activity change, negative = inhibition, hits mostly inhibitors. recombinant USP1/UAF1, Ub-Rhodamine cleavage fluorescence. O94782; active means well fitted inhibition curve with a large enough effect; inconclusive means small, poorly fitted or top-dose-only effect; inactive means no such curve, though single readings can be large or run the other way; further: potency means the concentration at half of the fitted maximal effect; nearly all actives have a fitted effect of over 60% in size
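High-throughput fluorogenic screen: 1nM USP1/UAF1 complex, Ub-Rho substrate 150nM final, 50mM HEPES pH 7.8 with 0.5mM EDTA, 0.1 mg/ml BSA, 1mM TCEP and 0.01% Tween-20.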
* = called active by the depositor; i = inactive; ? = inconclusive; nt = no result given. An excerpt weighted towards active compounds, which were near 1.7% of everything screened. On the % scale 0 is the no-effect control and ±100 the full control effect.

SMILES	KCNH2 3.1 inh	Giardia killer	FBPA coupling cs	KCNH2 WT inh	USP1 inh
COc1ccc(/C=C/C(=O)Nc2ccc(OC)nc2)cc1	3	-5	-4	i	-19%
Cc1cc(-c2nc3ncccc3o2)ccc1NC(=O)c1ccc(Cl)cc1	nt	nt	nt	nt	-4%
COc1cccc(OC)c1C1=Nn2c(nnc2-c2ccccc2O)SC1	nt	nt	4	nt	nt
Cc1ccc(C)c(NC(=O)CCN2CC(C)CC(C)C2)c1 (configuration not stated)	-73*	-3	2	-2	-12%
CC(=O)N1CCc2c(sc3c2c(=O)n(-c2ccccc2)c(=O)n3CC(=O)Nc2ccccc2C)C1	nt	nt	nt	nt	-8%
CCOc1ccc(CN2CCC(n3nccc3NC(=O)c3ccccc3OC)CC2)cc1	-12	44	0	-154*	-14%
COc1ccc(C2N(C(C)=O)CCN2S(=O)(=O)c2ccc(C)cc2)cc1 (configuration not stated)	5	?	nt	1	-3%
COc1ccc(S(=O)(=O)N2CCN(Cc3ccc(Cl)cc3)CC2)cc1	-1	7	0	6	-16%
Cc1c(O)ccc2c(CN3CCN(C/C=C/c4ccccc4)CC3)cc(=O)oc12	-97*	-1	-1	-75*	-3%
Cc1cc(C)cc(NC(=O)c2ccc([N+](=O)[O-])o2)c1	7	-95*	-5	-5	-17%
Cn1c(SCC(=O)N2CCOCC2)nnc1-c1ccco1	-4	8	3	-4	-14%
COc1ccc(C2=Nn3c(nnc3-c3cccc(OC)c3OC)SC2)cc1	nt	nt	3	nt	nt
Cn1c(C(=O)N2CCN(c3nc4ccccc4s3)CC2)cc2sccc21	-2	3	3	-3	2%
O=c1[nH]c(=O)n(Cc2ccco2)c2c1C(C(F)(F)F)(C(F)(F)F)N=C(CCc1ccccc1)N2	-108*	-7	2	2	-14%
CC(C)(C)c1ccc(Cn2c(=N)n(CC(O)c3ccco3)c3ccccc32)cc1 (configuration not stated)	?	-24	-1	-85*	-10%
CC(=O)c1ccc(N2CCN(c3ccnc4cc(Cl)ccc34)CC2)cc1	-91*	2	0	-29	-11%
CC(=O)c1ccc(Nc2c3c(nc4ccccc24)CCCC3)cc1	-10	16	6	-77*	-27%
Cc1ccc(C2C(C#N)=C(N)SC(N)=C2C#N)c(C)c1	-7	-8	-41*	-8	-18%
C[C@H]1C(=O)N(S(=O)(=O)c2ccccc2[N+](=O)[O-])[C@H]1c1ccc(-c2ccccc2)cc1	nt	7	11	nt	nt
CC(Nc1nc(N2CCNCC2)nc2ccccc12)c1ccccc1 (configuration not stated)	-17	-84*	1	12	-9%
COc1ccc(NC(=O)NCCCN2CCC(Cc3ccccc3)CC2)cc1	-104*	5	3	-44	-4%
CCCOC(=O)c1ccc(NC(=O)c2nc3nc(C)cc(C)n3n2)cc1	-3	3	-3	5	-5%
CCN(Cc1ccccc1)C(=O)CN1C(=O)CSc2ccc(S(=O)(=O)N(CC)CC)cc21	nt	nt	nt	nt	-20%
COc1ccc2nc(NNC(=O)c3cc(=O)c4ccccc4o3)sc2c1	16	-26	-3	4	28µM*
Cc1nccn1CC(O)COc1ccc([N+](=O)[O-])cc1 (configuration not stated)	-98*	-12	-1	-5	-2%
SMILES	KCNH2 3.1 inh	Giardia killer	FBPA coupling cs	KCNH2 WT inh	USP1 inh
Cc1ccc(C)c(N2CCN(C(=O)CS(=O)(=O)c3cccc4nsnc34)CC2)c1	nt	nt	nt	nt	-7%
CCCCC(NC(=O)Cc1c(C)c2cc3c4c(oc3cc2oc1=O)CCCC4)C(=O)O (configuration not stated)	-3	-6	7	-151*	-7%
O=C(Nc1nc2cc3c(cc2s1)OCCO3)c1cccs1	-6	-24	-3	-5	-13%
Cc1ccc(NC2=C(N3CCOCC3)C(=O)c3ccccc3C2=O)cc1	-1	-19	-50*	1	40µM*
CCCCCCCCOC(=O)c1c(CSC(=N)N)n(C)c2cc(Br)c(OC(C)=O)cc12	-102*	-4	0	-95*	-18%
Cc1ccn2c(NCc3ccc4c(c3)OCO4)c(-c3ccc(O)cc3)nc2c1	-75*	-9	-1	-12	-8%
COc1ccc(-c2[nH]c(-c3cccc(OC)c3)nc2SCC(=O)NCc2ccco2)cc1	-105*	-2	-3	-11	-17%
COc1ccc(NC(=O)Cn2cc(C(=O)c3ccc(C)c(C)c3)c(=O)c3cc(OC)ccc32)cc1	nt	nt	nt	nt	-2%
CCOC(=O)c1c(C)c(C(=O)NCCc2ccc(OC)cc2)c(C)n1CC	nt	nt	nt	nt	-30%
Cc1cccc(C(=O)O)c1NC(=O)c1ccc(F)cc1	0	-5	0	-194*	-15%
CN(C)C=Nc1ccc2nc3c(cc2c1)[nH]c1ccccc13	20	-89*	-11	-3	-18%
COc1ccccc1C(=O)Nc1nc2ccccc2[nH]1	0	-84*	-7	-8	-22%
COc1ccccc1OCC(=O)Nc1nc(C)c(C)s1	-75*	9	-1	18	-18%
Cc1ccc2c(CN3CCN(S(=O)(=O)/C=C/c4ccccc4)CC3)cc(=O)oc2c1	-89*	41	0	-32	-9%
COc1ccc(CC2(CO)CCN(Cc3cnn(-c4ccccc4OC)c3)CC2)cc1	-24	-21	1	25	-17%
Cc1cc2c(s1)c1cnn(CC(=O)N3CCOCC3)c(=O)c1n2C	nt	10	nt	nt	nt
O=C(NCC1CCCO1)c1ccc([N+](=O)[O-])o1 (configuration not stated)	12	?	nt	-10	-16%
COc1ccc(NC(=O)CSc2ccc3c(c2)OCCO3)cc1S(N)(=O)=O	5	-27	nt	-6	4%
CC(=O)Nc1ccc(NC2=CC(=O)c3ccccc3C2=O)cc1	-4	-8	-14	2	-9%
CCOc1ccccc1NC(=O)C(c1ccccc1)N1CCN(CC(=O)N2CCOCC2)CC1 (configuration not stated)	-83*	-18	nt	-3	-6%
Cc1ccc(NC(=O)Cn2c(=O)ccn(Cc3ccccc3)c2=O)cc1S(=O)(=O)N1CCOCC1	8	-16	nt	4	-20%
Cc1cc(NC(=O)CN2CCC(n3nnc4cc(C(F)(F)F)ccc43)CC2)no1	-24	13	0	12	-18%
COc1ccc(CN2CCC(N(CCc3ccccc3)Cc3ccccc3)CC2)c(OC)c1	-107*	-8	0	-72*	-6%
Cc1ccc(-c2cc(Cc3ccccn3)c(=O)[nH]n2)cc1	-159*	11	8	-152*	1%
COc1ccc(CNc2oc(COc3ccccc3)nc2C#N)cc1	-78*	6	-1	-17	-16%
COC(=O)c1ccccc1NC(=O)c1nn(C)c2c1COc1ccccc1-2	nt	nt	nt	nt	1%
